From the supplement of paper PMC11732987, “Enantioselective OTUD7B fragment discovery through chemoproteomics screening and high-throughput optimisation” (Communications Chemistry, 2025)

Legend:
Experiment in all cases: log2 ratio of Biotin-Ahx-Ub-VS probe labelling (fragment/DMSO); higher = less target engagement (more negative = stronger competition), active = hit call of the paper (q ≤ 0.05, log2 ratio ≤ -1)
Details in all cases: compound concentration: 200 uM; treatment time: 3 h
[1] = biological target: USP34 (UniProt Q70CQ2)
In short: (§1)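 HEK293T lysate (495 µg per sample, in Tris/CHAPS/IGEPAL buffer with protease inhibitors) was treated in triplicate with fragment at 200 µM or with DMSO for 3 h. It was then treated with Biotin-Ahx-Ub-VS (0.5 µM final) for 1 h. Labelled DUBs were NeutrAvidin-enriched, digested with LysC and trypsin, and run by diaPASEF LC-MS/MS. Spectronaut label-free quantities were global-median-normalised. Values are average log2 ratios fragment/DMSO by unpaired t-test, using proteins with ≥2 unique peptides.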

[2] = biological target: T1, USP36 (UniProt Q9P275)
T1 sequence (whole entry): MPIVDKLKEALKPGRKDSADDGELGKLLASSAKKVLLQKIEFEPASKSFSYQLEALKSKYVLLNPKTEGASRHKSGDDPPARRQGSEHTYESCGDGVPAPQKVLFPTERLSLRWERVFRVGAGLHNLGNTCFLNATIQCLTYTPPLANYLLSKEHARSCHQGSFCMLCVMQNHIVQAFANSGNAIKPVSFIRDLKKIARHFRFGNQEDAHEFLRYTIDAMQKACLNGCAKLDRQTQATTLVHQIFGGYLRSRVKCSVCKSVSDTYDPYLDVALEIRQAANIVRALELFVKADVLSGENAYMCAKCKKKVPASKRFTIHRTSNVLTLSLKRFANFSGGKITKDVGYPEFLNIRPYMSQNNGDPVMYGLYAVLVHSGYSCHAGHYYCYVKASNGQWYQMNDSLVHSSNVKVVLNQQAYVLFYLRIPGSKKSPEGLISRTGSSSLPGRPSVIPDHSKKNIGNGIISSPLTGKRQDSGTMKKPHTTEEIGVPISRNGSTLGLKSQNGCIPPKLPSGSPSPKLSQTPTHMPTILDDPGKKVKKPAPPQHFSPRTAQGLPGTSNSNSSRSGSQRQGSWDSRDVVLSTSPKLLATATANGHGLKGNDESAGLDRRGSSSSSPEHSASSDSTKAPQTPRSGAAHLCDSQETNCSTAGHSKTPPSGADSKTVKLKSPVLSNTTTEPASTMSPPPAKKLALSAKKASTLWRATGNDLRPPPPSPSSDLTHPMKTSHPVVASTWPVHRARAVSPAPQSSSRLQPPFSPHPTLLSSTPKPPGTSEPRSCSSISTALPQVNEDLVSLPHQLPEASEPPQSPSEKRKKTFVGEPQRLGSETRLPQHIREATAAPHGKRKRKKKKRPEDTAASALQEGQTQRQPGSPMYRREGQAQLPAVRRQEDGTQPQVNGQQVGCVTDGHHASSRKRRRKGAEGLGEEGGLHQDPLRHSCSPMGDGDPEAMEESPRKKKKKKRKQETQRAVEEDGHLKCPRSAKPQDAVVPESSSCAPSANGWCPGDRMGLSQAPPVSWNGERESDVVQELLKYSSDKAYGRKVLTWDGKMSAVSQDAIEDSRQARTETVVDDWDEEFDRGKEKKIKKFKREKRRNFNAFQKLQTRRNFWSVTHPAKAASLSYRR
In short: as §1

[3] = biological target: T2, USP38 (UniProt Q8NB14)
T2 sequence (whole entry): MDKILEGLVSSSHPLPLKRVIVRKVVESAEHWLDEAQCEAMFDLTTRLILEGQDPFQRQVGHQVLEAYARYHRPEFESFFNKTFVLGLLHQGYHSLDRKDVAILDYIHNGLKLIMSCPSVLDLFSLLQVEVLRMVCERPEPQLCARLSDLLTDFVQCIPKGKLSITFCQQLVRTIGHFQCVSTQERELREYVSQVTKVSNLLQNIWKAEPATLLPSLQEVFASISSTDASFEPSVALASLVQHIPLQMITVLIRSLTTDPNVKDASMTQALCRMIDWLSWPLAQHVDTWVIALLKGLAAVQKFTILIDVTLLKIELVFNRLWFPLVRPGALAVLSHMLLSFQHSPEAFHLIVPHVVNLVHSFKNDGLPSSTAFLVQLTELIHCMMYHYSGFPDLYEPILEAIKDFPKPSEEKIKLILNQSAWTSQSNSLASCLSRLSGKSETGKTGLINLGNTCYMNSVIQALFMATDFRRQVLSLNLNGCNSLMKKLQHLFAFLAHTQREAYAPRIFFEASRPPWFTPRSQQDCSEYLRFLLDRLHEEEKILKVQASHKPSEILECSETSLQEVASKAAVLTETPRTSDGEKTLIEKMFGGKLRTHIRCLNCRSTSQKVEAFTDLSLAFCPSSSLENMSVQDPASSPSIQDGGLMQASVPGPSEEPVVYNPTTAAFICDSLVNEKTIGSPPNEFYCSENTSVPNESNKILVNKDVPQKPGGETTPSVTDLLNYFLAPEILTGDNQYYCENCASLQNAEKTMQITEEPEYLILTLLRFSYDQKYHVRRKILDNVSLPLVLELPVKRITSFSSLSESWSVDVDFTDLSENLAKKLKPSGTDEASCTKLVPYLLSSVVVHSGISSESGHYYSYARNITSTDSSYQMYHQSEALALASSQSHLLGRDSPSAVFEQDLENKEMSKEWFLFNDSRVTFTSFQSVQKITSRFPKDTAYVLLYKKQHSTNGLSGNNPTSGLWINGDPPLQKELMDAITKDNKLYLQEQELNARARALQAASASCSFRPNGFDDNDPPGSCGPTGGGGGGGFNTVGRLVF
In short: as §1

[4] = biological target: T3, USP39 (UniProt Q53GS9)
T3 sequence (whole entry): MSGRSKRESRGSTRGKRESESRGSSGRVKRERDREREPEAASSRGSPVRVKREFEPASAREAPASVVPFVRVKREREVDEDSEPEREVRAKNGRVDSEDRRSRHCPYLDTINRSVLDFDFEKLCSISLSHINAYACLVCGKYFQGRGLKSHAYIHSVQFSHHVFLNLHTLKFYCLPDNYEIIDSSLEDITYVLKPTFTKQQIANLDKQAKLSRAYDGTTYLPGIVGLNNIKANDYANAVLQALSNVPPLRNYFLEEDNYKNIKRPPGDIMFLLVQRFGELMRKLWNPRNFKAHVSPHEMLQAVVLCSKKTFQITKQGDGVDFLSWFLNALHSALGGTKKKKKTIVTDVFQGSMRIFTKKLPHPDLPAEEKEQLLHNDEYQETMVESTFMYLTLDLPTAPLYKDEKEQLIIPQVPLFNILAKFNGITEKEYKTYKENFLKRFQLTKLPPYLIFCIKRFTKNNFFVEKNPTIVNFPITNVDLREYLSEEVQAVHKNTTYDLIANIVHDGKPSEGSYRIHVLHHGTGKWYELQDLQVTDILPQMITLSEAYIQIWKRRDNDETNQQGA
In short: as §1

[5] = biological target: T4, USP4 (UniProt Q13107)
T4 sequence (whole entry): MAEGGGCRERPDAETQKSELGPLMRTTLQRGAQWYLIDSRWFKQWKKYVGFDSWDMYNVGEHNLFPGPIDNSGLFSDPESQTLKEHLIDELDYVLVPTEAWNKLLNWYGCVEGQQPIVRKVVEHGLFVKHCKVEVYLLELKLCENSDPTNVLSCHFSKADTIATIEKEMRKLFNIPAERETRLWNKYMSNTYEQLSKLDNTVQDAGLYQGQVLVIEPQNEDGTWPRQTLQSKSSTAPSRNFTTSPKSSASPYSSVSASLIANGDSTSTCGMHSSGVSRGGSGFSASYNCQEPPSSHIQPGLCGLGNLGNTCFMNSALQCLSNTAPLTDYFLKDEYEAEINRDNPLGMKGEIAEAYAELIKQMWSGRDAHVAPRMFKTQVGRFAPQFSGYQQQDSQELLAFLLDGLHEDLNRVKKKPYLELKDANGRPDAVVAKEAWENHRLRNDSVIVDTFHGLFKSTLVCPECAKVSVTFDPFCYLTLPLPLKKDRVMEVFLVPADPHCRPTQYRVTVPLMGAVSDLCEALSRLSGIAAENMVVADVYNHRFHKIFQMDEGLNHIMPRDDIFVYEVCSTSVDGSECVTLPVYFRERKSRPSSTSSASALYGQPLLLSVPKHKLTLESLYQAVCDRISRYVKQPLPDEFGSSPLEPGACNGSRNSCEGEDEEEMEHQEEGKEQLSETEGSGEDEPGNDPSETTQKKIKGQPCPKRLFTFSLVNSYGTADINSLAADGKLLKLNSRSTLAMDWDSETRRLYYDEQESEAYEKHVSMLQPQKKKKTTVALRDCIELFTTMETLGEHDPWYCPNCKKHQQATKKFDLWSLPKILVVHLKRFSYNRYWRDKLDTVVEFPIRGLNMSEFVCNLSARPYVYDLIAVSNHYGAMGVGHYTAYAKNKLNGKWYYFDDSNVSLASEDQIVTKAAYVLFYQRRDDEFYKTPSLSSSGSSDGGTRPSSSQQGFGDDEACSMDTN
In short: as §1

Measured: log2 ratio of Biotin-Ahx-Ub-VS probe labelling

Chain of USP34 (Q70CQ2 whole entry, the tested form may be a part): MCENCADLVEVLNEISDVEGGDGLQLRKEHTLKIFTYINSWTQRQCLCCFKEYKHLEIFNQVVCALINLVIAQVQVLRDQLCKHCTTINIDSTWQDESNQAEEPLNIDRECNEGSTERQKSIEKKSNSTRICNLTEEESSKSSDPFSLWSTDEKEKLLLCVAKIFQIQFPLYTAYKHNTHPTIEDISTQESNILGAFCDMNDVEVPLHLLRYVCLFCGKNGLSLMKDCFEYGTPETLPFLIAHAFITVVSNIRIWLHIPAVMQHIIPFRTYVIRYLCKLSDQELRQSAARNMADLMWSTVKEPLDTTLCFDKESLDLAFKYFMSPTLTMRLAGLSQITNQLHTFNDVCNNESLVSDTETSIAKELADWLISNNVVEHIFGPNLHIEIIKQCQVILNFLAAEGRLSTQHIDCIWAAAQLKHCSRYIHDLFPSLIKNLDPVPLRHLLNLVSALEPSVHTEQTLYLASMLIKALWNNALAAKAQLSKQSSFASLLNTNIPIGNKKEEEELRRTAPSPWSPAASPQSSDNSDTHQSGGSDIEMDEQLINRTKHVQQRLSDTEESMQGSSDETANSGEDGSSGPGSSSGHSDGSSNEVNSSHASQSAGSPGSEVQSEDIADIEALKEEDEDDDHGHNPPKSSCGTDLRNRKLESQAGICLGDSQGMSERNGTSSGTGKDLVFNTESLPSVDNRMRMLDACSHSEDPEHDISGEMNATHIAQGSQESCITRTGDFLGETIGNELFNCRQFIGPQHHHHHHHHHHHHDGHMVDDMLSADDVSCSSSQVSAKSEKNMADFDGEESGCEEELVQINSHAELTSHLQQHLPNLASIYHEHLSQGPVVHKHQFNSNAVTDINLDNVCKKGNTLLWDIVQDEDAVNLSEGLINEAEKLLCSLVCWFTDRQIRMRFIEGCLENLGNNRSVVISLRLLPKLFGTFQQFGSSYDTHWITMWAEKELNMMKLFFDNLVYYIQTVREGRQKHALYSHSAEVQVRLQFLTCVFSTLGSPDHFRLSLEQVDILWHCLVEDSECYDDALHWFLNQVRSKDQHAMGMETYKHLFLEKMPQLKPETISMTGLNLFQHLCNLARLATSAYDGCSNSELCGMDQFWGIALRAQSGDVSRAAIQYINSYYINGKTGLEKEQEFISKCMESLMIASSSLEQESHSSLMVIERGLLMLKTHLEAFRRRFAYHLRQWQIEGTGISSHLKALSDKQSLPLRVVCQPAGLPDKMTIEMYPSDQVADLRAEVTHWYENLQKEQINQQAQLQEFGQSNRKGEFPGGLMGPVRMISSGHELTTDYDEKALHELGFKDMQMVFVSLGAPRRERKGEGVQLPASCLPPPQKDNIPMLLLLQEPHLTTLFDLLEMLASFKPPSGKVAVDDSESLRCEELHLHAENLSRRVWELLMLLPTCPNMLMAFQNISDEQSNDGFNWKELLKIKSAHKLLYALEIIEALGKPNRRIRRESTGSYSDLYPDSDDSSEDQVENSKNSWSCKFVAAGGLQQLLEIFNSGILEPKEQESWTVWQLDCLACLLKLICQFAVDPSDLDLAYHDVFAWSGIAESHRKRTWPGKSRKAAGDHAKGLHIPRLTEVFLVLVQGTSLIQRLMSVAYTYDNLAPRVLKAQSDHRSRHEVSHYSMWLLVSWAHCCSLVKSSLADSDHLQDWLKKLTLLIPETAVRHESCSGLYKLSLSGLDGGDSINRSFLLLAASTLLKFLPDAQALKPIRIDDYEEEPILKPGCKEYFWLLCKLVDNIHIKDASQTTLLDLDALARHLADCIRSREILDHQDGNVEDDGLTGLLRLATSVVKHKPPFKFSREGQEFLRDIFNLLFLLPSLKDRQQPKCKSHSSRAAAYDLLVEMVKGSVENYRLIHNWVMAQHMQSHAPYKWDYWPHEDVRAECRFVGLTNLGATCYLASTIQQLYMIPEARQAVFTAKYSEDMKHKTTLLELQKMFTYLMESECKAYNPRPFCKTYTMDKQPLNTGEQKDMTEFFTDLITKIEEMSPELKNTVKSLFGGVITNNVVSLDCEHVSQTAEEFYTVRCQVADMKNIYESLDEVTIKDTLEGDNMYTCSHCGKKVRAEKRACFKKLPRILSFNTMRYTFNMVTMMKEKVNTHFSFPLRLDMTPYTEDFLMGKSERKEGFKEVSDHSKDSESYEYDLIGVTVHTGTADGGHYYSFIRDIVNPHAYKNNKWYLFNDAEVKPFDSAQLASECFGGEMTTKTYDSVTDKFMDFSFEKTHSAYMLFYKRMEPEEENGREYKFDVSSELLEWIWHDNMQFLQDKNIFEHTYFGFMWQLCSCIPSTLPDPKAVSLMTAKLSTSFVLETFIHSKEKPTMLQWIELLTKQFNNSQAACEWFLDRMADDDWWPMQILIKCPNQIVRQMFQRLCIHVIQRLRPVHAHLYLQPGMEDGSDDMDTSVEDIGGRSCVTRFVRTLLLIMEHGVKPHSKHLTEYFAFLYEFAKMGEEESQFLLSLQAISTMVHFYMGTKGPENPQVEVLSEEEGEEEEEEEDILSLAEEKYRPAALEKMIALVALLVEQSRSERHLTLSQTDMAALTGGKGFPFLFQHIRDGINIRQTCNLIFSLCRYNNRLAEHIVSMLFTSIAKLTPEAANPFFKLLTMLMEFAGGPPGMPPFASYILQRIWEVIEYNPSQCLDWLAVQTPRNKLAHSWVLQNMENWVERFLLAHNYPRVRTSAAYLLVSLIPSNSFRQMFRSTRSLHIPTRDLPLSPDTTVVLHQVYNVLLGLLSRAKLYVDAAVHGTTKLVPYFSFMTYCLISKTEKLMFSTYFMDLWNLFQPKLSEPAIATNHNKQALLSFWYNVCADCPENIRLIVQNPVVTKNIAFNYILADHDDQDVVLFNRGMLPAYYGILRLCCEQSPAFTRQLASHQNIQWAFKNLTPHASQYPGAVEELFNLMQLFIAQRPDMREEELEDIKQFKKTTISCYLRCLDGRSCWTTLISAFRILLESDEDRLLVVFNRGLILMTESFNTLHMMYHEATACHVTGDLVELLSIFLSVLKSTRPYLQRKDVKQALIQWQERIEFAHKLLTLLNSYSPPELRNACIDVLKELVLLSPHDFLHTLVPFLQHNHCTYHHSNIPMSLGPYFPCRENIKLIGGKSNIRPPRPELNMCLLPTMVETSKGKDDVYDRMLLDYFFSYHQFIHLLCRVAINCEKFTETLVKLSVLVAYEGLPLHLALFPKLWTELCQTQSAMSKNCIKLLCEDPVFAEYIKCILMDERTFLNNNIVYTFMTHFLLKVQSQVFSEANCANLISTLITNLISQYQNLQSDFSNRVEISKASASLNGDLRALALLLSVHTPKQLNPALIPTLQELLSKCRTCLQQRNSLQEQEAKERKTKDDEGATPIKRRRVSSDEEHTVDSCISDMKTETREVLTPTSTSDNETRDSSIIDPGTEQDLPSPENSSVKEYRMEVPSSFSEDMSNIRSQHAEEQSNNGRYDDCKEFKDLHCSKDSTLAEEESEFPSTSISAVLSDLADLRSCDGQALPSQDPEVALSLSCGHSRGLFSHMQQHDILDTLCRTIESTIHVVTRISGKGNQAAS

O=C(CCl)N1CCC(C(=O)N2CCCC2)CC1
inactive: [1] -0.0649 | [2] -0.172 | [3] -0.135 | [4] -0.453 | [5] -0.208
